Results taken from PubChem BioAssay (NCI).
Compounds without any hit were thinned out: in the full panel of roughly 83,000, 20% have a hit.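 Treatment: one concentration, 48 hours, 96-well format. Scoring: percent growth, with anything below 10 considered active.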 A number with no mark means an inactive call. Calls of active or inactive are those of the source.

Experiments:
Assay in all cases: NCI-60 one-dose screen, 48 h (100 = growth as untreated, 0 = no growth, -100 = all killed)
Conditions in all cases: 10 µM unless noted
NCI-H23 lung = tested on: NCI-H23 lung
NCI-H226 lung = tested on: NCI-H226 lung
NCI-H322M lung = tested on: NCI-H322M lung
HOP-62 NSCLC = tested on: HOP-62 NSCLC
NCI-H460 lung = tested on: NCI-H460 lung
HOP-92 NSCLC = tested on: HOP-92 NSCLC
NCI-H522 lung = tested on: NCI-H522 lung
A549/ATCC NSCLC = tested on: A549/ATCC NSCLC
786-0 renal = tested on: 786-0 renal
DU-145 prostate = tested on: DU-145 prostate
K-562 leukemia = tested on: K-562 leukemia
MALME-3M melanoma = tested on: MALME-3M melanoma
MDA-MB-231 breast = tested on: MDA-MB-231 breast
RXF 393 renal = tested on: RXF 393 renal
SF-268 CNS = tested on: SF-268 CNS
SF-295 CNS = tested on: SF-295 CNS
SF-539 CNS = tested on: SF-539 CNS
UACC-257 melanoma = tested on: UACC-257 melanoma
M14 melanoma = tested on: M14 melanoma
COLO 205 colon = tested on: COLO 205 colon

| SMILES | growth (NCI-H23 lung) | growth (NCI-H226 lung) | growth (NCI-H322M lung) | growth (HOP-62 NSCLC) | growth (NCI-H460 lung) | growth (HOP-92 NSCLC) | growth (NCI-H522 lung) | growth (A549/ATCC NSCLC) | growth (786-0 renal) | growth (DU-145 prostate) | growth (K-562 leukemia) | growth (MALME-3M melanoma) | growth (MDA-MB-231 breast) | growth (RXF 393 renal) | growth (SF-268 CNS) | growth (SF-295 CNS) | growth (SF-539 CNS) | growth (UACC-257 melanoma) | growth (M14 melanoma) | growth (COLO 205 colon) |
| --- | --- | --- | --- | --- | --- | --- | --- | --- | --- | --- | --- | --- | --- | --- | --- | --- | --- | --- | --- | --- |
| C=CC(=O)Nc1cc(Nc2nccc(-c3cn(C)c4ccccc34)n2)c(OC)cc1N(C)CCN(C)C | 8.43% (active) | -50.5% (active) | -5.77% (active) | -23.9% (active) | -54.8% (active) | -15.8% (active) | -68.6% (active) | -43.5% (active) | -87.9% (active) | 9.23% (active) | -40.1% (active) | -82.4% (active) | -68.4% (active) | -84.2% (active) | -15.6% (active) | -41.4% (active) | -90.7% (active) | -79.1% (active) | -79.4% (active) | – |
| O=C(Cn1cncn1)Nc1ccc(-c2nc3ccccc3s2)cc1 | 87.5% | 75% | 101% | 102% | 97% | 93.5% | 87.5% | 88.1% | 95.6% | 94.5% | 85.8% | 100% | 96.5% | 125% | 97.1% | 91.9% | 108% | 102% | 111% | – |
| C[C@@H]1COCCN1c1cc(C2([S@](C)(=N)=O)CC2)nc(-c2ccnc3[nH]ccc23)n1 | -1.16% (active) | 39.5% | 3.93% (active) | 8.86% (active) | 9.37% (active) | 23% | 30.9% | 8.97% (active) | 2.08% (active) | 17.5% | 10.8% | 43.1% | 48% | -28.4% (active) | 43.5% | 19% | 1.29% (active) | 52.8% | 10.6% | – |
| CCc1nc2cc(/C=C/C(=O)NO)ccc2c(=O)n1CCc1ccc(OC)cc1 | 24.5% | 50% | 29.9% | 16.6% | 13% | 22.5% | 15.2% | 24.1% | 21% | 7.21% (active) | 8.06% (active) | – | 16.8% | -25% (active) | 26.4% | 21.3% | 26.5% | – | 16.3% | -2.84% (active) |
| O=C(Nc1cnn2ccc(N3CCC[C@@H]3c3cc(F)ccc3F)nc12)N1CC[C@H](O)C1 | 87.8% | 93.8% | 104% | 71.8% | 84.1% | 89.5% | 70.5% | 72.4% | 91% | 110% | 74.8% | 114% | 88.2% | 80.7% | 91% | 96.9% | 77.4% | 70.8% | 81.5% | – |
| COc1cc(NCCCN)c2ncccc2c1 | 70.8% | 92.7% | 82.9% | 79.4% | 74% | 50.7% | 84% | 95.9% | 95.7% | 109% | 89.9% | 109% | 87.5% | 93.6% | 90.7% | 67.8% | 88.4% | 93.7% | 75.9% | – |
| Nc1nc(N)c2cc(CNc3ccc(C(=O)NC(CC(=O)O)C(=O)O)cc3)ccc2n1 (centres undefined) | 17.7% | 23.2% | 66.7% | 19.7% | 11.5% | 48.5% | 34.3% | -32.8% (active) | 15.8% | 26.7% | – | 81.3% | 95.8% | – | 29.7% | 28.5% | 15.6% | – | 16.7% | 51.9% |
| CCCCCC(=O)OCc1ccc(Cl)c(Cl)c1 | 96.2% | 100% | 96.3% | 101% | 107% | 109% | 97.5% | 103% | 104% | 105% | 98.8% | 90.4% | 110% | 116% | 99.3% | 108% | 105% | 103% | 104% | – |
